Source: PubChem
HepG2 viability = kills HepG2 cells in TGF-b inhibitor counter-screen. 410,000 tested, 0.76% active. HepG2 CAGA-GFP viability, ATP luminescence, 18 h. AID 588856. Potency, µM (highest dose often 46.1 µM), for the others: at the highest dose activity change, negative = cytotoxicity, hits mostly cytotoxic; note: potency is the fitted concentration of half-maximal effect
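HepG2 CAGA-GFP cells (1000/well, DMEM with 1% FBS) received compound, then TGF-beta at 500 pg/mL final, and were incubated 18 hours at 37 degrees C. Viability was read by CellTiter-Glo luminescence. Media-only wells were set as complete cell-killing and DMSO as no toxicity.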
DT40 TDP1 no CPT = qHTS for Inhibitors of human tyrosyl-DNA phosphodiesterase 1 (TDP1): qHTS in cells in absence of CPT; DT40 Tdp1-/- hTDP1 cells, no CPT, ATP luminescence, 48 h; Potency, µM (series often up to 46.2 µM), for inactives: at the top dose activity change, negative = growth inhibition, hits mostly inhibitors; 420,000 tested, 15% active; AID 686978, 2013; note: potency is the fitted concentration of half-maximal effect; % is set by controls: 0 for no effect and ±100 for the full control effect; nearly all actives have a fitted effect of over 55% in size
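Readout: luminescence from CellTiter-Glo after 30 min in the dark at RT. Cells: DT40 Tdp1-/- with stable hTDP1, 400/well. Exposure: compounds alone, ≥48 hr, 37 °C.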
IL1B secr inh = inflammasome signaling inhibition, IL-1 beta readout | THP-1 LPS/ATP IL-1B secretion, AlphaLISA, 16 h; active compounds read low | activity change, % at 57.5 µM | 360,000 tested, 4.7% active | AID 743279; in the data active = activity change below about -50%; inconclusive = mostly about -30% to -49%; note: % is set by controls: 0 for no effect and ±100 for the full control effect
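THP-1 cells pretreated 1 hr with compounds (up to 57.5 uM final), then stimulated with LPS (250 ng/mL final) plus ATP (1.25 mM final); secreted IL-1B measured by AlphaLISA after 16 hr, decreased signal indicating inhibition.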
TDP1 block = blocks human tyrosyl-DNA phosphodiesterase 1 | Q9NUW8 | recombinant TDP1, AlphaScreen DNA substrate cleavage | Potency, µM (highest dose often 130 µM), without a hit: top-dose activity change, negative = inhibition, actives largely listed as inhibitors | 350,000 tested, 0.28% active; note: potency is the fitted concentration of half-maximal effect; % is set by controls: 0 for no effect and ±100 for the full control effect; nearly all actives have a fitted effect of over 40% in size
Target sequence (Q9NUW8 whole entry, looked up): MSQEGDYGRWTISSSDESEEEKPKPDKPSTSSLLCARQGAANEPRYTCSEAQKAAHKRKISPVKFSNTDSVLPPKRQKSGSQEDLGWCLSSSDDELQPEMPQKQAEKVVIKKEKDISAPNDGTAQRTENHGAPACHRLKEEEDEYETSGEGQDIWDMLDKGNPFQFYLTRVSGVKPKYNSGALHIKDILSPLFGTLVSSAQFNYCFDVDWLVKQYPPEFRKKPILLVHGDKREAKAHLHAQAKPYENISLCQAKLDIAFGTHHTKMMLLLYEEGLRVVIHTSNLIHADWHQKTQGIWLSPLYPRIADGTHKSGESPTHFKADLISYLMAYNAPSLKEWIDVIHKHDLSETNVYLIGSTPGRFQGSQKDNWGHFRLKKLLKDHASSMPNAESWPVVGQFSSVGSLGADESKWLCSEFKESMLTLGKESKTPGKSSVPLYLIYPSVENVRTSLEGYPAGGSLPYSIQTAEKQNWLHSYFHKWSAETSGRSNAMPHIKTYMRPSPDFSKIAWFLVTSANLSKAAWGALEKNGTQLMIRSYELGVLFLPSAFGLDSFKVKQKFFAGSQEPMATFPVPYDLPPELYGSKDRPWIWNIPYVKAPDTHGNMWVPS
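Recombinant human Tdp1 (E. coli-expressed, 1 nM final) preincubated with compounds 15 min at room temperature, then 5'-biotin/3'-phosphotyrosine-FITC DNA substrate (15 nM final) added for 5 min. AlphaScreen beads (10 ug/ml final) added 10 min; cleavage lowers signal.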
DT40 TDP1 CPT = growth inhibition of DT40 Tdp1-/-;hTDP1 cells with camptothecin (screen for TDP1 inhibitors); chicken DT40 Tdp1-/-;hTDP1 cells + 20 nM CPT, ATP luminescence, 48 h; Potency, µM (titrated, usually from 46.2 µM), inactives show at the highest dose activity change, negative = growth inhibition, most hits filed as inhibitors; 420,000 tested, 12% active; note: potency is the fitted concentration of half-maximal effect; % is set by controls: 0 for no effect and ±100 for the full control effect; nearly all actives have a fitted effect of over 55% in size
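Cell growth measured by CellTiter-Glo luminescence after a minimum 48 h, 37 C compound exposure with 20 nM CPT in Tdp1-knockout DT40 cells stably expressing hTDP1, seeded 400/well; qHTS titration format.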
TGFb SMAD3 inh = TGF-b pathway inhibition; Potency, µM (top dose mostly 46.1 µM), for inactives: at the top dose activity, negative = inhibition, hits mostly inhibitors; HepG2 CAGA-GFP TGF-b/SMAD3 reporter, GFP fluorescence, 18 h; TGF-beta stimulated, 500 pg/mL final; AID 588855; 410,000 tested, 1.2% active; note: potency is the fitted concentration of half-maximal effect; % is set by controls: 0 for no effect and ±100 for the full control effect; nearly all actives have a fitted effect of over 65% in size
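TGF-beta reporter screen: HEPG2 CAGA-GFP, 1% FBS, 500 pg/mL TGF-beta final, 18 h; per-cell GFP summed per well; curves fitted and categorized by class.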
* hit, by the source's call; ? = inconclusive; nt = not tested or not shown; [ ] = remark or other dose. Only some compounds are listed: those with a hit (about 18% of all), similar ones and a draw of the others. Unless noted, calls come from the whole dose curve; as a rule, active = well fitted curve in the direction sought with a large enough effect; inconclusive = small, poorly fitted or top-dose-only effect, or another doubt; inactive = no such curve, though single readings can be large; an effect the other way counts as inactive or inconclusive.

SMILES	HepG2 viability	DT40 TDP1 no CPT	IL1B secr inh	TDP1 block	DT40 TDP1 CPT	TGFb SMAD3 inh
COc1ccccc1-c1cnc(C(O)c2ccc(Cl)c(Cl)c2)[nH]1 (stereo not drawn)	-16.3%	16.4µM*	-19.4	nt	?	?
COc1ccccc1C(=O)C1CCCN(Cc2cccc(OCCO)c2)C1 (stereo not drawn)	2.6%	-9.8%	21.9	nt	-4.2%	-11.2%
Cc1cccc(N(C)C(CNS(=O)(=O)c2ccccc2)c2ccccc2)c1 (stereo not drawn)	-66.8%	?	nt	5.1%	16.4µM*	?
CCOc1ccc2oc(C(=O)N(C)CCc3ccc(OC)c(OC)c3)c(C)c2c1	-4.3%	?	-11.7	0.0%	20.6µM*	-10.5%
O=[N+]([O-])c1ccc(Sc2nnnn2-c2ccccc2)nc1	-93.7%	3.66µM*	-96.5*	1.3%	3.26µM*	15.8µM*
COc1ccc(CC(=O)Nc2ccc(S(=O)(=O)NC(C)C)cc2)cc1	-19.8%	?	23.1	0.0%	?	-9.0%
CC(=O)c1ccc(NC(=O)CSc2nc(=O)n(Cc3ccccn3)c3c2CCC3)cc1	-27.5%	?	nt	-2.6%	-1.7%	?
COCCCNC(=O)C(=O)Nc1ccc2c(c1)N(S(=O)(=O)c1cccs1)CCC2	0.0%	0.581µM*	19.3	-0.4%	0.651µM*	0.0%
O=C(Cc1cccc2ccccc12)Nc1ccc(Br)cc1C(=O)O	14.1µM*	?	30.0	nt	?	-23.2%
CCN(CC)C(=O)c1cccc(-c2csc(C(C)(O)c3ccc(OC)cc3)n2)c1 (stereo not drawn)	-31.0%	4.61µM*	3.8	nt	5.8µM*	-2.5%
CC(C)NC(=O)COc1ccc(OCc2ccccc2)cc1	-5.8%	29.1µM*	23.2	-1.2%	?	-10.0%
FC(F)(F)c1cccc(Nc2nc3nonc3nc2Nc2ccc(Cl)cc2)c1	-109.0%	0.581µM*	nt	nt	0.231µM*	nt
COCCNC(=O)c1ccc2c(=O)n(CCc3ccccc3)c(SCC(=O)CC(=O)OC)nc2c1	-26.9%	20.6µM*	nt	0.0%	?	?
CC(C)Nc1nc(Nc2ccc(F)cc2)c2sccc2n1	-22.0%	?	-5.4	nt	25.9µM*	27.0%
O=C1NC[C@H](CCCCN2C[C@H](Cc3ccccc3)N(CCC3CCCCC3)C(=O)C2=O)N(CCc2ccccc2)C1=O	nt	?	-71.7*	nt	?	nt
C[n+]1c(/C=C/c2ccc3c(c2)OCO3)ccc2ccccc21	-13.7%	2.0%	-22.0	3.7%	13.0%	-10.2%
O=C(/C=C/c1ccco1)N/C(=C\c1ccco1)C(=O)NCCc1nc2ccccc2[nH]1	-17.7%	?	4.4	9.3%	-26.9%	-18.0%
COc1ccc(Cl)cc1NC(=O)Cn1c(=O)c(-c2ccccc2NC(C)=O)nc2ccccc21	0.7%	14.6µM*	nt	8.6%	13µM*	24.3%
COCCN(CCOC)C(=O)c1cc2sc3ccccc3c2s1	3.2%	?	?	-2.0%	?	0.2%
CC(=O)c1cnc2nc(SCc3cccc(C)c3)nn2c1C	-0.3%	14.6µM*	-12.5	nt	?	4.7%
Cc1cc(NN)nc(Cc2ccccc2)n1	-7.6%	-4.6%	17.7	nt	-24.2%	0.0%
CC1CCCCN1C(=O)COC(=O)c1cccc(NS(=O)(=O)c2ccccc2)c1 (stereo not drawn)	11.1%	-13.7%	11.8	nt	-13.2%	30.0%
CC(C)C(=O)Nc1ccc(-c2ccc3nncn3n2)cc1	-16.5%	?	-26.7	0.0%	-22.2%	-7.7%
COc1ccc(F)c(CN(C)CC2CCCN(CCc3ccc(F)cc3)C2)c1 (stereo not drawn)	-46.4%	16.4µM*	-57.8*	4.5%	?	?
CCCCNc1sc(S(=O)(=O)CC)nc1S(=O)(=O)c1ccc(C)cc1	-24.8%	23.1µM*	nt	5.1%	?	?
SMILES	HepG2 viability	DT40 TDP1 no CPT	IL1B secr inh	TDP1 block	DT40 TDP1 CPT	TGFb SMAD3 inh
CC1CCC(NC(=O)CCC(=O)N2CC(C)Oc3ccccc32)CC1 (stereo not drawn)	-0.2%	-26.6%	-12.6	nt	?	-8.2%
Cc1ccccc1-c1nc(CS(=O)(=O)CC(=O)N(C)C2CCCCC2)c(C)o1	-11.6%	?	-8.7	3.3%	?	-18.5%
CNC(=S)N/N=C/c1ccc(-c2ccc(Cl)c([N+](=O)[O-])c2)o1	0.9%	9.2µM*	-53.8*	?	8.2µM*	2.6%
CC(Sc1nnc(C(C)Oc2ccccc2F)o1)C(=O)NCc1ccc2c(c1)OCO2 (stereo not drawn)	-1.5%	-10.2%	-20.4	2.1%	-16.5%	3.2%
O=S(=O)(c1cccnc1)N1CCN(c2nc(-c3cccs3)nc3ccccc23)CC1	-45.8%	?	nt	nt	?	-20.2%
CCOP(=O)(OCC)c1nc(/C=C/c2ccccc2)oc1NCc1ccc(OC)cc1	4.6%	?	-6.8	2.2%	?	?
CCOc1cccc(CC(=O)N2CCc3c([nH]c4ccccc34)C2c2ccc(Cl)cc2)c1OCC (stereo not drawn)	3.4%	14.6µM*	nt	5.4%	10.3µM*	-6.6%
CCN1C(=O)/C(=C\c2ccncc2)SC1=S	-21.8%	-29.4%	-6.7	3.8%	-17.3%	-2.6%
COc1cc(/C=C2\SC(c3ccccc3)=NC2=O)cc(Cl)c1O	5.5%	?	34.7	5.4%	20.6µM*	-5.5%
COc1ccc(-c2c(C)nn3c(N)c(-c4ccccc4)cnc23)cc1OC	-9.3%	6.51µM*	?	nt	5.8µM*	21.3%
O=C(CSc1cc(Cl)ccc1Cl)NCCN1C(=O)CSC1=O	3.5%	-2.0%	-4.4	-0.1%	-0.1%	5.6%
CCOc1ncccc1C(=O)Nc1c(C)n(C)n(-c2ccccc2)c1=O	3.0%	-2.3%	5.8	2.5%	3.6%	2.3%
CCN1CCN(c2sc(S(=O)(=O)CC)nc2S(=O)(=O)c2ccc(C)cc2)CC1	-5.1%	-7.0%	-28.2	nt	-3.8%	-2.0%
CCOC(=O)c1ccc(-c2ccc3c(=O)c4ccccc4n(C)c3c2)cc1F	0.7%	?	44.8	nt	14.6µM*	12.6%
COc1ccc(C2=NS(=O)(=O)N(C)C(C(=O)NCc3ccccc3)=C2)cc1OC	-21.3%	?	-11.5	-8.6%	?	-5.3%
CCOC(=O)C1=C(C)N=c2s/c(=C\c3cccn3C)c(=O)n2C1c1cccc(OC)c1OC (stereo not drawn)	4.1%	20.6µM*	-5.6	2.1%	?	-11.0%
